From PubChem BioAssay (Tox21) come the findings set out here.

“And” between values parts separate entries of the source, which are not always exact repeats. Identical values can stand only once. Unmarked numbers belong to inactive results. Results filed as inconclusive are left out. The source made the active and inactive calls. Unless noted, calls come from the whole dose curve; as a rule, active = well fitted curve in the direction sought with a large enough effect in the repeat runs; inconclusive = weak or mixed curves; inactive = no such curve, though single readings can be large; an effect the other way counts as inactive or inconclusive.

Assay [1] in a line: A CellTox Green Cytotoxicity Assay to monitor cytotoxicity in HEK293 cells - 32 hour (AID 1224881). Note: nearly all actives have a fitted effect of over 40% in size. In outline: (§1)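 Dead-cell fluorescence measured kinetically: asymmetric cyanine dye, HEK293, 600 cells/well, 5 h settle, 23 nL cpd/DMSO, 37 C, reads 0–40 h every 8 h.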
Assay [2] in a line: A CellTox Green Cytotoxicity Assay to monitor cytotoxicity in HepG2 cells - 0 hour (AID 1224882). Note: nearly all actives have a fitted effect of over 35% in size. In outline: (§2)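 First, HepG2 cells (600/well) mixed with reagent were plated; second, after 5 h at 37 C they received compounds via pintool; third, fluorescence was measured at 0 h through 40 h at 8 h intervals.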
Assay [3] is described as follows: A CellTox Green Cytotoxicity Assay to monitor cytotoxicity in HepG2 cells - 32 hour (AID 1224883). Note: nearly all actives have a fitted effect of over 50% in size. In outline: as §2
Assay [4] in a line: A CellTox Green Cytotoxicity Assay to monitor cytotoxicity in HEK293 cells - 8 hour (AID 1224884). Note: nearly all actives have a fitted effect of over 35% in size. In outline:
as §1

Assay [5] is described as follows: qHTS RealTime-Glo MT Cell Viability Assay in HepG2 cells - 16 hour (AID 1224885). Note: nearly all actives have a fitted effect of over 50% in size. In outline: (§3)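 HepG2 suspension premixed with RealTime-Glo reagents is plated at 600 cells per well and left 5 h at 37 C/5% CO2. Compounds in DMSO then go in, and bioluminescence reflecting viable cell number is recorded over 40 h.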
Assay [6] in a line: qHTS RealTime-Glo MT Cell Viability Assay in HEK293 cells - 24 hour (AID 1224886). Note: nearly all actives have a fitted effect of over 50% in size. Note: potency is the fitted concentration of half-maximal effect. In outline:
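Reads taken at 0, 8, 16, 24, 32 and 40 h from the same wells. HEK293 cells (600/well) carried RealTime-Glo reagents from seeding, with compound added after a 5 h settle at 37 C.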
(qHTS replaces the single test concentration by a dilution series.)

Assay [7] in a line: qHTS RealTime-Glo MT Cell Viability Assay in HEK293 cells - 8 hour (AID 1224887). Note: top concentration of the series differs between compounds; nearly all actives have a fitted effect of over 50% in size. In outline: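 600 HEK293 cells per well, dispensed already mixed with RealTime-Glo MT reagents. Compound dosing came 5 h later. The same wells were read for luminescence at 0, 8, 16, 24, 32 and 40 h of exposure at 37 C.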
Assay [8] in a line: A CellTox Green Cytotoxicity Assay to monitor cytotoxicity in HEK293 cells - 16 hour (AID 1224888). Note: nearly all actives have a fitted effect of over 35% in size. In outline: as §1
The nature of assay [9]: qHTS RealTime-Glo MT Cell Viability Assay in HepG2 cells - 0 hour (AID 1224889). Note: nearly all actives have a fitted effect of over 50% in size. In outline: as §3
Assay [10] can be described thus: A CellTox Green Cytotoxicity Assay to monitor cytotoxicity in HepG2 cells - 8 hour (AID 1224890). Note: nearly all actives have a fitted effect of over 45% in size. In outline: as §2
A short description of assay [11]: qHTS assay to identify small molecule antagonists of the estrogen receptor alpha (ER-alpha) signaling pathway using the BG1 cell line in the presence of 0.1 nM 17-beta-estradiol - cell viability counter screen (AID 1259241). Note: nearly all actives have a fitted effect of over 40% in size. In outline: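 Following 5 days in phenol red-free medium with charcoal-stripped serum, VM7Luc4E2 cells received test compounds alongside 0.1 nM 17beta-estradiol (final) at 37C for 22 hr. Live cells were then quantified via protease-substrate fluorescence.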

The nature of assay [12]: qHTS assay to identify small molecule antagonists of the androgen receptor (AR) signaling pathway using the MDA cell line in the presence of 0.5 nM R1881 - cell viability counter screen (AID 1259242). Note: nearly all actives have a fitted effect of over 45% in size. In outline:
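qHTS format. MDA-kb2 (MMTV-luc, AR/GR responsive) + cpd + 0.5 nM R1881 final, 16 hr 37C/0% CO2 → CellTiter-Fluor 30 min → fluorescence intensity.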

Assay [13] is described as follows: qHTS assay to identify small molecule phospholipidosis (PLD) inducers (AID 1259344; active = well fitted curve in the direction sought with a large enough effect; an effect the other way counts as inactive or inconclusive). In outline:
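Accumulated phospholipid, stained red by LipidTOX during 24 h compound treatment of HepG2 cells at 37 C, is quantified from images as pit number and intensity, normalised per cell using Hoechst-stained nuclei.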

The nature of assay [14]: qHTS assay to identify small molecule HDAC inhibitors (AID 1259364).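 Note: wild-type HCT-116 cells with endogenous class I/II HDAC activity; top concentration of the series differs between compounds; nearly all actives have a fitted effect of over 45% in size.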 In outline:
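Quantitative high-throughput format: overnight-seeded HCT-116 cells got compounds for 2 hr at 37C; HDAC-Glo I/II reagent added, 30 min RT, luminescence measured.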

Assay [15] can be described thus: qHTS assay to identify small molecule agonists of the sonic hedgehog signaling (Shh) pathway - cell viability counter screen (AID 1259366). Note: nearly all actives have a fitted effect of over 50% in size. Note: potency is the fitted concentration of half-maximal effect. In outline:
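Compounds in DMSO were pin-transferred onto 3T3 Gli1-Luc cells that had settled 4hr; plates then stood 24hr at 37C and 5% CO2. One hour before the end, CellTiter-Fluor was added and fluorescence recorded.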

A short description of assay [16]: qHTS assay to identify small molecule antagonists of the sonic hedgehog signaling (Shh) pathway - cell viability counter screen (AID 1259367). Note: nearly all actives have a fitted effect of over 55% in size. Note: potency is the fitted concentration of half-maximal effect. In outline: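 CellTiter-Fluor signal in conditioned medium-stimulated 3T3 Gli1-Luc cells, 23 hr compound exposure, 37C.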
The nature of assay [17]: qHTS assay to identify small molecule agonists of the sonic hedgehog signaling (Shh) pathway (AID 1259368; calls by dose curve;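 note: NIH/3T3-derived 3T3Gli1-Luc cells carrying a stable Gli1-driven firefly luciferase reporter; series mostly up to about 92 µM; nearly all actives have a fitted effect of over 15% in size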). In outline:
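Quantitative high-throughput format using a Gli1-driven firefly luciferase reporter line derived from NIH/3T3 cells. After a 24 hr compound treatment at 37 C and 5% CO2, luminescence reported Gli1 response element activity.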

Assay [18] in a line: qHTS assay to identify small molecule HDAC inhibitors - cell viability counter screen (AID 1259365). In outline: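 HCT-116 wild-type, overnight attachment; 2hr drug exposure, 37C; CellTiter-Glo luminescent ATP readout after 30min RT.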
Assay [19] has as its target Estrogen receptor (Homo sapiens) (UniProt P03372). The assay can be described thus: qHTS assay to identify small molecule antagonists of the estrogen receptor alpha (ER-alpha) signaling pathway using the BG1 cell line in the presence of 0.1 nM 17-beta-estradiol (AID 1259244). Note: nearly all actives have a fitted effect of over 50% in size. In outline: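 Reporter is a stably transfected luciferase under four estrogen responsive elements in VM7Luc4E2 cells expressing native full-length ER-alpha; inhibition of 0.1 nM (final) 17beta-estradiol-driven signal over 22 h is read by luminescence.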
% is set by controls: 0 for no effect and ±100 for the full control effect.

Sequence of Estrogen receptor (Homo sapiens) (P03372 whole entry, looked up): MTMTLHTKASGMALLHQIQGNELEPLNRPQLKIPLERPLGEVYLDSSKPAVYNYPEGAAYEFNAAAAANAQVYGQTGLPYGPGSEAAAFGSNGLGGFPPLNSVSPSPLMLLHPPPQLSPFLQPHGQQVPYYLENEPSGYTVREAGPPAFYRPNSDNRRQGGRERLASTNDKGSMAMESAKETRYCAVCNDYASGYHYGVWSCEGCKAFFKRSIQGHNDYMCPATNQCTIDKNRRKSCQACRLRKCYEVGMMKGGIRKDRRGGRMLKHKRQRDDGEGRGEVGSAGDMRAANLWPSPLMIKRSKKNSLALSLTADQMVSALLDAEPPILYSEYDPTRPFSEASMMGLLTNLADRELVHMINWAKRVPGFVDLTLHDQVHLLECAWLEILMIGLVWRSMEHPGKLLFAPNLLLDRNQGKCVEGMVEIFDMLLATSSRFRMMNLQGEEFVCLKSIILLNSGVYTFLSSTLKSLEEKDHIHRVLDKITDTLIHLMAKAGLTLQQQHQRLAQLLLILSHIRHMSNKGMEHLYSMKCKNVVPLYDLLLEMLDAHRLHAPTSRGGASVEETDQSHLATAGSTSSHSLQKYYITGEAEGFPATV

As for `CC[N+]1(C)CCCC(OC(=O)C(O)(c2ccccc2)c2ccccc2)C1` (centres undefined), the Potency entry in assay [1], in assay [2], in [3], in [4], in assay [5] and in [6] was “inactive” each time. The Potency entry in assay [7], in assay [8], in [10], in [11], in assay [12] and in assay [14] was “inactive” throughout. In addition, the Potency result in assay [15], in [16] and in assay [17] was “inactive” in each case. The result in assay [9] and in assay [13] was inactive.
`C[C@@H]1C[C@@H]([C@H](O)CC2CC(=O)NC(=O)C2)C(=O)[C@@H](C)C1`: the Potency result in assay [1], in assay [2], in assay [3], in assay [4], in [5] and in [7] was “inactive” each time. For the same compound, the Potency result in [8], in assay [10], in assay [11], in [12], in assay [14] and in [18] was “inactive” throughout. The Potency result in assay [17] is “inactive”. In addition, the Potency was 434 nM (active) and 245 nM (active) and 169 nM (active) in [6]; 2160 nM (active) in [15]; 136 nM (active) and 969 nM (active) in [16]. Also, in assay [9], the call was inactive. Further, the PLD induction in assay [13] is 2.68% [at 7.66 µM].
Turning to `COC(=O)C1(O)c2ccccc2-c2ccccc21`, the Potency entry in [1], in [2], in assay [3], in assay [4], in assay [5] and in assay [6] was “inactive” throughout. Moreover, the Potency result in assay [7], in [8], in assay [10], in assay [11], in assay [12] and in [14] was “inactive” throughout. In addition, the Potency result in [18], in [15], in assay [16] and in assay [17] was “inactive” throughout. Moreover, in assay [9], the compound was called inactive.
For `CC(Oc1cc(Cl)c(Cl)cc1Cl)C(=O)O` (centres undefined), the Potency result in assay [1], in [2], in assay [3], in assay [4], in [5] and in [6] was “inactive” each time. The Potency entry in assay [7], in [8], in [10], in [11], in assay [12] and in [19] was “inactive” each time. The Potency result in [14], in assay [18], in [15], in assay [16] and in assay [17] was “inactive” throughout. Moreover, the compound was classed as inactive in assay [9].
For `CCc1ccccc1N`, the Potency result in [1], in assay [2], in [3], in assay [4], in assay [5] and in [6] was “inactive” in each case. Besides, the Potency entry in [7], in [8], in assay [10], in assay [11], in [12] and in assay [19] was “inactive” in each case. Also, the Potency result in assay [14], in assay [18], in assay [15], in assay [16] and in assay [17] was “inactive” throughout. For the same compound, in [9], the compound was called inactive.
Consider `NNCCO`, for which the Potency entry in [1], in assay [2], in [3], in assay [4], in assay [5] and in assay [6] was “inactive” throughout. Besides, the Potency entry in assay [7], in [8], in assay [10], in assay [11], in assay [12] and in assay [19] was “inactive” each time. In addition, the Potency result in [14], in [18], in assay [15], in assay [16] and in [17] was “inactive” each time. Also, in assay [9], the compound was called inactive.
Regarding `CC(O)CN1CCN(CC(=O)[O-])CCN(CC(=O)[O-])CCN(CC(=O)[O-])CC1.[Gd+3]` (centres undefined), the Potency entry in assay [1], in assay [2], in assay [3], in assay [4], in assay [5] and in assay [6] was “inactive” throughout. Moreover, the Potency result in assay [7], in assay [8], in assay [10], in assay [11], in assay [12] and in assay [14] was “inactive” throughout. For the same compound, the Potency entry in assay [18], in assay [15], in [16] and in assay [17] was “inactive” each time. Also, the outcome in assay [9] and in [13] was inactive.
